Measured values reported in PubChem BioAssay.
“And” between values parts separate entries of the source, which are not always exact repeats. Identical values can stand only once. For some of these results: Potency and affinity values are given separately. The source made the active and inactive calls. Cut-off read from the data, not from the text of the source, unless noted: active = parasite load remaining mostly below about 12% (no sharp cut-off); inactive = mostly above about 10%.

Assays:
[1] = blockers of polyQ-driven CASP3 activation – cell-based (AID 1583); details: polyglutamine-induced caspase-3 activation, cell assay; stronger effect = higher value;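 tested at 10 µM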
[2] = yeast 75Q aggregation reduction – 75Q-TubU reporter (AID 1593); details: Yeast 75Q polyglutamine aggregation reporter
[3] = restoration of touch response, mutant HTT neurons – whole organism, C. elegans mechanosensory neurons, N-terminal huntingtin (AID 1599); details: C. elegans polyQ-huntingtin mechanosensory neurons, stronger effect = higher value
[4] = blockers of cytochrome c efflux from mitochondria – biochemical, purified mitochondria (AID 1603); details: stronger effect = lower value;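 note: mouse liver mitochondria challenged with calcium chloride; signal normalized to the plate average as 100%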
[5] = polyglutamine aggregate formation blockers (AID 1604); details: polyglutamine-induced protein aggregation inhibition assay; stronger effect = higher value; tested at 2.5 µM
[6] = glutamate transport activators, MN-1 cells, MN-1 cell line (AID 1612); details: MN-1 motor neuron cells, stronger effect = higher value;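 note: tested at 1 µM final; 0% = mean of DMSO vehicle wells on each plate; positive means more glutamate uptake than control and negative means less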
[7] = GFP-Q80 aggregate reduction, neuronal-like cells, cell-based, NGF-treated PC12, GFPQ80 (AID 1614); details: PC12 NGF-treated GFP-polyQ80 inclusion reduction;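 note: lower means fewer inclusions and 0 means no inclusions at all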
[8] = 75Q-TubH aggregate inhibition, S. cerevisiae, yeast (AID 1616); details: S. cerevisiae 75Q-TubH polyglutamine aggregation suppression; stronger effect = higher value
[9] = P. berghei load reduction in hepatocytes – cell-based, HepG2, luciferase luminescence, HepG2 viability, primary screen (AID 624349);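 note: 100% = mean of DMSO negative control wells on the same plate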; details: P. berghei liver stage in HepG2, luciferase luminescence, concentration not given here; parasite load remaining: stronger effect = lower value; viability: measured here: HepG2 viability without parasites
[10] = EMT-state selective cytotoxicity in co-culture – imaging, PC-3E GFP, TEM4-18 mCherry, primary screen (AID 1345086;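 active = compounds killing one labelled cell type while sparing the other, by normalised counts and ratio limits, not self-fluorescent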;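 for all read-outs here: cells exposed to compound for 72 h before imaging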;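 for red/green cell ratio (normalised): normalised mesenchymal count divided by normalised epithelial count so high means epithelial killing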); details: PC-3E GFP / TEM4-18 mCherry co-culture, imaging cell counts, at 1 µM; for red/green cell ratio (normalised): actives lie on both sides, counts scaled to control wells, 1 = unselective
[11] = viability loss with induced miR-34 in A549 – imaging, A549 dox-inducible miR-34, nuclei and caspase counts, primary screen (AID 1347080;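 active = compounds whose cell count with miR-34 switched on is under 0.7 times the count with it off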); details: A549 miR-34 inducible, Hoechst nuclei count, 48 h
[12] = measured here: epithelial PC-3E GFP cell survival
[13] = measured here: mesenchymal TEM4-18 mCherry cell survival
[14] = stronger effect = lower value, cell number ratio, induced over uninduced
[15] = measured here: relative caspase fold change +Dox/-Dox
[16] = measured here: total cells with miR-34 induction, stronger effect = lower value
[17] = measured here: total cells without miR-34 induction

Structure (SMILES) | inhibition [1] | score [2] | rescue above control [3] | cytochrome c release ratio [4] | inhibition of aggregation [5] | glutamate uptake change [6] | inclusion score [7] | aggregation suppression score [8] | parasite load remaining [9] | viability [9] | red/green cell ratio (normalised) [10] | normalised cell number [10, 12] | normalised cell number [10, 13] | fold change [11, 14] | fold change [11, 15] | cell count [11, 16] | cell count [11, 17]
CC(=O)OCC(=O)[C@@]1(O)[C@H](OC(C)=O)CC2C3CCC4=CC(=O)C=C[C@]4(C)[C@@]3(F)[C@@H](O)C[C@@]21C (some centres not stated) | -24% | 1.15 | 19.5 | 1.31 | 89.7% | 9.09% | 2.5 | 0.805 | 160% (inactive) and 64.8% (inactive) | 67.1% and 85.5% | 1.19 (inactive) | 0.98 | 1.17 | 0.86 (inactive) | 3.23 | 7630 | 8870
CCN1CCN(C(=O)NC(C(=O)NC2C(=O)N3C(C(=O)O)=C(CSc4nnnn4C)CSC23)c2ccc(O)cc2)C(=O)C1=O (configuration not stated) | 16.1% | 1.1 | -10 | 0.84 | 50.2% | 15.1% | 2 | 1.47 | 146% (inactive) and 45.3% (inactive) | 72.7% and 103% | 1.23 (inactive) | 0.99 | 1.22 | 0.914 (inactive) | 3.35 | 12000 | 13100
C#C[C@]1(O)CCC2C3CCC4=CC(=O)CC[C@@H]4C3CC[C@@]21CC (some centres not stated) | 13.1% | 1.25 | 7 | 0.87 | 11.1% | -5.94% | 2 | 1.03 | 86.4% (inactive) and 40.3% (inactive) | 65.9% and 90.1% | 1.08 (inactive) | 0.78 | 0.84 | 0.867 (inactive) | 2.88 | 10400 | 12000
CCN1CCN(C(=O)NC(C(=O)N[C@@H]2C(=O)N3[C@@H]2SC(C)(C)[C@@H]3C(=O)O)c2ccccc2)C(=O)C1=O (some centres not stated) | -12.4% | 1.33 | 11.4 | 1 | 57.7% | 3.02% | 2 | 1.27 | 83.4% (inactive) and 122% (inactive) | 73% and 103% | 1.25 (inactive) | 0.93 | 1.17 | 0.831 (inactive) | 1.11 | 10100 | 12200
NC(N)=Nc1nc(CSCC/C(N)=N\S(N)(=O)=O)cs1 | -15% | 1.36 | -0.31 | 1.43 | 82% | -4.06% | 1 | 1.04 | 106% (inactive) and 35.6% (inactive) | 69.4% and 84.3% | 1.13 (inactive) | 0.95 | 1.07 | 0.887 (inactive) | 1.64 | 11500 | 12900
NC[C@@H]1O[C@H](O[C@@H]2[C@@H](CO)OC(O[C@@H]3[C@@H](O)[C@H](N)C[C@H](N)[C@H]3OC3O[C@H](CN)[C@@H](O)[C@H](O)[C@H]3N)[C@@H]2O)[C@H](N)[C@@H](O)[C@@H]1O (some centres not stated) | -14.5% | 0.97 | 4.93 | 0.82 | 43.7% | -6.09% | 2 | 1.49 | 59.3% (inactive) | 91.2% | 0.97 (inactive) | 1.02 | 0.98 | 0.934 (inactive) | 0.542 | 12000 | 12900
C[C@]12CCC(=O)C=C1CCC1C2[C@@H](O)C[C@@]2(C)C1CC[C@]2(O)C(=O)CO (some centres not stated) | 5.24% | 1.39 | -4.34 | 1.36 | 63.4% | 10.6% | 2 | 1.61 | 94% (inactive) | 99.2% | 1.04 (inactive) | 1.28 | 1.34 | 0.949 (inactive) | 3.13 | 7100 | 7490
CC(=O)OCC(=O)[C@@]12OC3(CCCC3)O[C@@H]1CC1C3CCC4=CC(=O)C=C[C@]4(C)[C@@]3(F)[C@@H](O)C[C@@]12C (some centres not stated) | 11.1% | 0.65 | -4.49 | 0.91 | 31.4% | 27.2% | 2 | 0.855 | 189% (inactive) and 59% (inactive) | 84% and 96.4% | 1.04 (inactive) | 1.4 | 1.46 | 0.917 (inactive) | 2.86 | 7510 | 8190
C[C@H](CCC(=O)O)[C@H]1CCC2C3C(=O)CC4CC(=O)CC[C@]4(C)C3CC(=O)[C@@]21C (some centres not stated) | 12.1% | 1.59 | -5.38 | 1.29 | 91.6% | 7.41% | 2 | 1.06 | 101% (inactive) and 58% (inactive) | 69.6% and 86.9% | 1.22 (inactive) | 1.21 | 1.47 | 0.851 (inactive) | 1.32 | 10500 | 12400
CNC[C@@H](O)c1ccc(O)c(O)c1 | 15.5% | 1.46 | -0.75 | 0.7 | 86.2% | -6.16% | 1 | 1.31 | 51.9% (inactive) and 119% (inactive) | 72.9% and 92% | 1.49 (inactive) | 1.01 | 1.5 | 0.901 (inactive) | 3.62 | 11500 | 12800
C#C[C@]1(O)CCC2C3CCC4=CC(=O)CC[C@@H]4C3CC[C@@]21C (some centres not stated) | -3.25% | 0.94 | 10.4 | 1.47 | 89.7% | -5.05% | 2 | 0.524 | 118% (inactive) and 51.8% (inactive) | 71.2% and 90% | 0.86 (inactive) | 1.29 | 1.11 | 0.914 (inactive) | 1.55 | 10400 | 11300
